# CHX counter: counter-screen hit for Shiga toxin inhibitors, cycloheximide. cell reporter, cycloheximide protein synthesis inhibition counterscreen. max response, %. actives 12% (n = 300,000). AID 2314; in the data active = max response mostly above about 13%, no sharp cut-off; inactive = mostly below about 14%; note: read at 38.3 µM for the half of the compounds with a filed dose; 0% is about no effect
# SARS PLP yeast: blocks SARS-CoV papain-like protease in a yeast assay. S. cerevisiae expressing SARS-CoV PLpro, growth rescue. Potency, µM (series often up to 32.9 µM), without a hit: at the top dose activity, positive = growth rescue, hits mostly activators. actives 0.19% (n = 330,000). AID 485353; note: potency is the fitted concentration of half-maximal effect; 0% is about no effect; nearly all actives have a fitted effect of over 55% in size
# Shiga inhibitor: Shiga toxin inhibition; Vero cells, Shiga toxin protein synthesis inhibition reporter; AID 2315; inhibition, % at 38.7 µM; actives 9.2% (n = 290,000); in the data active = inhibition mostly above about 28%, no sharp cut-off; inactive = mostly below about 43%; note: 0% is about no effect
# NS1 inh: influenza NS1 inhibition; Potency, µM (titrated, usually from 46.1 µM), without a hit: at the top dose activity, positive = more growth; actives 0.4% (n = 270,000); AID 2326; note: potency is the fitted concentration of half-maximal effect; actives are rising curves; nearly all actives have a fitted effect of over 50% in size
#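 In this qHTS, NS1 from influenza A is expressed in budding yeast, where it slows growth. Cells are switched from glucose to 2% galactose medium (pH 6.0, -URA), treated with compound, and growth recovery is read at OD600.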
# * hit, by the source's call; . = not tested or not shown; + = active, no number; ! = not confirmed by another sample. This is a sample that favours compounds with a hit; in the whole collection about 12% have one here. Unless noted, calls come from the whole dose curve.
SMILES,CHX counter,SARS PLP yeast,Shiga inhibitor,NS1 inh
CC(C)CCNC(=O)CN(C(=O)CCC(=O)Nc1ccccn1)c1ccc2c(c1)OCCO2,22*,-7%,56*,-9%
COc1ccc(CCNC(=O)C2CCN(C(=O)c3ccc(Br)cc3)CC2)cc1,-1,12%,.,-30%
CCCCN(C(=O)CC1CCCC1)c1c(N)n(CC(C)C)c(=O)[nH]c1=O,.,-1%,.,.
O=C(COC(=O)CNS(=O)(=O)/C=C/c1ccccc1)Nc1cc(S(=O)(=O)N2CCCCC2)ccc1Cl,-2,0%,-8,10%
O=C(Nc1ccccc1)c1cc([N+](=O)[O-])ccc1NCc1cccnc1,-1,19%,1,-21%
Clc1ccsc1-c1csc(-c2cccnc2)n1,33*,-18%,35,-160%
CCOc1ccc(OCC(=O)Nc2ccccc2C(F)(F)F)cc1,23*,0%,31,-2%
COc1ccc(Cl)cc1C(=O)C1CCCN(Cc2cnc(C)s2)C1 (stereo not drawn),17*,1%,53*,-5%
CCOc1ncccc1C(=O)OCC(=O)N1CCC(C)CC1,.,0%,.,.
CC1CCC(NC(=O)CCCn2sc3ccccc3c2=O)CC1 (stereo not drawn),22*,-15%,11,-10%
C/C(=N\NC(=O)c1ccccc1O)c1cccc(NC(=O)c2ccccc2)c1,19*,-1%,42*,-33%
Cc1ccc(N(CC(=O)NC(C)c2ccccc2)S(=O)(=O)c2cccs2)cc1 (stereo not drawn),1,-3%,-9,-2%
O=C(CNC(=S)NC(=O)C1CCCCC1)c1ccccc1,75*,-2%,114*,-7%
O=C(/C=C/c1ccc2c(c1)OCO2)N1CCCCC1,39*,-10%,45*,-18%
C=CCNc1nc(S(=O)Cc2ccc(C)cc2)nc2c1CCCC2 (stereo not drawn),2,1%,-3,.
COc1ccc(NC(=O)CSc2nc3c(c(=O)n2C)SCC3)cc1OC,1,1%,-5,7%
C[C@H](NC(=O)OC(C)(C)C)C(=O)N/N=C/c1cccc2nccnc12,-3,1%,-14,3%
CC(C)(C)c1ccc(S(=O)(=O)CCc2ccccn2)cc1,27*,9%,54*,-7%
Cn1c2cc(S(C)=O)sc2c2cnn(Cc3ccccc3F)c(=O)c21 (stereo not drawn),-8,.,-3,.
COc1ccc(OC)c(NC(=O)CCC(=O)Nc2nnc(C(C)C)s2)c1,6,1%,8,-19%
O=C(O)C1C(=O)NCC1c1ccccc1 (stereo not drawn),-1,2%,-10,9%
O=C(/C=C/c1ccnc2ccccc12)c1cccs1,38*,-4%,73*,-69%
Cc1ccc(O)c(C2=NCCNC(C(F)(F)F)=C2)c1,-4,-8%,2,8%
O=C(O)c1ccc2c(c1)C(=O)N(c1cccc(-c3nc4ccccc4s3)c1)C2=O,49*,0%,61*,1%
OCCC1CCCCN1CC(O)COCc1ccc(Cl)cc1 (stereo not drawn),-2,3%,-7,-9%
SMILES,CHX counter,SARS PLP yeast,Shiga inhibitor,NS1 inh
Cc1cc(C)n2nc(C(=O)OCC(=O)Nc3ccc4c(c3)OCCO4)nc2n1,.,0%,.,.
O=c1c2[nH]c3ccccc3c2ncn1C1CCCCC1,26*,4%,47,-19%
O=C(CCC(=O)Nc1ccccc1)N/N=C/c1ccncc1,23*,10%,5,-1%
CC1CCCC(C)N1C(=O)COC(=O)COc1ccc(C#N)cc1 (stereo not drawn),.,4%,.,.
Cc1[nH]c2ccccc2c1C(=O)COC(=O)C1CCC1,23*,0%,40,-11%
N/C(CC1CC1(Cl)Cl)=N\OC(=O)c1ccccc1 (stereo not drawn),45*,-6%,71*,-46%
O=C(OCc1cc([N+](=O)[O-])cc2c1OCOC2)c1cccnc1SC(F)F,.,-1%,.,.
COC(=O)Nc1ccc2c(c1)N(C(=O)CCN(C)C)c1ccccc1CC2,-1,-7%,0,-1%
CC(/C=N/N1CCN(c2ccccc2)CC1)=C\c1ccco1,44*,-7%,37,-2%
Cc1ccc(-n2nnc(-c3cccnc3Cl)n2)cc1,47*,-2%,87*,-5%
O=C(c1ccc2oc(CCCc3ccccc3)nc2c1)N1CCCC(CCCO)C1 (stereo not drawn),30*,-5%,47*,-41%
O=C(Nc1ccccn1)c1ccc2ccccc2n1,66*,-2%,81*,-62%
Cc1ccc(C)c(C(=O)COC(=O)c2cccc(N3C(=O)c4c(C)nc5ccccc5c4C3=O)c2)c1,46*,-3%,94*,0%
CC(=O)Oc1ccc(C(=O)Nc2cccc(C(=O)c3ccc(C)c(C)c3)c2)cc1,-1,1%,-6,20%
Cc1ccc(Nc2nc(C)nc3c2oc2ccccc23)cc1,11*,-1%,22,-33%
CC(=O)Nc1ccc2nc(NC(=O)CCc3ccccc3)sc2c1,27*,-4%,56*,.
Cc1cc(C)c2nc(N)sc2c1,34*,-20%,30,-63%
CC(=O)Nc1sc2c(c1C(N)=O)CCC2,-3,12%,-6,1%
COc1ccc(C(=O)N2CCCC(CCC(=O)NCc3ccc(F)c(F)c3)C2)cc1F (stereo not drawn),14,0%,29,-5%
O=C(Cn1ccc([N+](=O)[O-])n1)Nc1nccs1,-5,-7%,-7,15%
CCc1ccccc1NC(=O)c1cc(C2CC2)on1,11*,-9%,47,-62%
O=C(CSc1nnc(-c2cccnc2)n1Cc1ccccc1)NCc1ccco1,-10,-1%,-18,6%
O=C(NCCc1c[nH]c2ccccc12)c1ccc(Br)o1,.,-8%,.,.
CCC(C)(C)NC(=O)C(c1ccc(OC)cc1)N(C(=O)CCC(=O)Nc1cc(C)on1)c1cc(OC)ccc1OC (stereo not drawn),-3,2%,7,-2%
COc1ccc(N=C2C(=Nc3ccc(OC)cc3)N(c3ccccc3)C(=S)N2C(=O)c2ccc(Cl)cc2)cc1,43*,7%,63*,15%
SMILES,CHX counter,SARS PLP yeast,Shiga inhibitor,NS1 inh
Cc1ccsc1/C=N/NC(=O)c1cccs1,33*,-22%,77*,-5%
Cc1cc(C)cc(NC(=O)/C=C/c2ccc([N+](=O)[O-])s2)c1,-7,5%,-10,-2%
O=C(Nc1cccc2c1C(=O)NC2=O)c1ccccc1[N+](=O)[O-],-2,1%,-1,1%
C/C(=N\NC(=O)c1ccc(Cl)c(Cl)c1)c1ccc(Br)s1,-1,15%,-2,11%
O=C(Nc1nnc(-c2ccncc2)s1)C1CCCO1 (stereo not drawn),17*,3%,35*,-3%
CC(C)NC(=O)c1ccc(COc2ccc(C(C)(C)C)cc2)o1,95*,-8%,160*,-36%
COc1ccc(NS(=O)(=O)c2cccc(C(=O)O)c2)cc1S(=O)(=O)N1CCCCC1,.,-2%,.,.
CCOC(=O)C1(Cc2ccc(Cl)cc2)CCN(C(=O)c2cc(C)nc(C)n2)CC1,-3,0%,-2,-4%
Fc1ccc(NC(=S)N2CCc3ccccc32)cc1,15*,7%,41*,2%
CN1C(=O)NC(=O)/C(=C\C=C\c2ccccc2[N+](=O)[O-])C1=O,24*,-6%,31,.
Nc1nnc(Cc2ccc(Cl)cc2Cl)s1,1,.,-12,-4%
